The record followed here is PubChem BioAssay AID1794835 (Parasite Biology Lab, Institute for Biomedicine and …, 2023).

Structures are written as SMILES. The whole screen tested about 2,500 compounds, of which about 45 (2%) were called active. Cut-off read from the data, not from the text of the source: active = inhibition mostly above about 45% (no sharp cut-off); inactive = mostly below about 37%. The sample as a whole holds a higher share of actives than the screen did.

For orientation: inhibition means the percentage by which the read-out fell short of the control.

A short description of the test: anti-Giardia activity of synthetic compounds – Compounds Australia Scaffold Library subset, 24/48 h, primary screen (AID 1794835).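 For inhibition: 0% = parasite counts in DMSO vehicle wells.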 To be noted: Giardia lamblia BRIS/91/HEPU/1279 trophozoite counts, imaging, at 10 µM.
[1] abbreviates: measured here: growth inhibition at 24 h, stronger effect = higher value.

`Cc1ccc(CNC(=O)N2CCN(C3=CC4=NCC(C)N4C=N3)CC2)cc1` (stereo unspecified): the inhibition is 11.9% (inactive) (stronger effect = higher value) and 18.7% under setting [1].

Take `Cc1ccc2c(c1)NC(c1ccc(C)o1)=NC(c1cccs1)=N2`: the inhibition (stronger effect = higher value) was 54.6% (active) and the inhibition under setting [1] was 15.2%.

For `Fc1ccc(C2=Nc3ccc(Cl)cc3NC(c3cccs3)=N2)cc1`, the outcome was inactive. The same molecule returned an inhibition under setting [1] of 23%.

As to `CCn1c(C2CCN(C(=O)c3ccc(Br)cc3)C2)nc2cccnc21` (stereo unspecified), the inhibition result was “inactive”.

In the case of `CCCn1c(=O)c(C)nc2cc(-c3noc(-c4cccc(NC(=O)c5ccco5)c4)n3)ccc21`, the inhibition result is “inactive”.

Consider `COc1cc(OC)c(N2CC(C(=O)N3CCc4sccc4C3)CC2=O)cc1Cl` (stereo unspecified), for which the inhibition result was “inactive”.

Turning to `O=[N+]([O-])c1cc(F)ccc1Sc1nnc(N2CCOCC2)s1`, the inhibition is 60.8% (active) (stronger effect = higher value) and 30.9% under setting [1].

For the molecule `O=[N+]([O-])c1ccccc1Sc1nnnn1C1CCOCC1`, the inhibition is, setting by setting: (stronger effect = higher value) 8.6% (inactive); under setting [1], 6.15%.

Turning to `C1CCC(Sc2nnc(N3CCOCC3)s2)C1`, the inhibition entry is “inactive”.

On to `CCCC(=O)Nc1ccc2nc(N3CCCC3)cc(C(=O)O)c2c1`, for which the inhibition result was “inactive”.

As for `COc1ccc(CN2CCN(C(=O)c3c(C)oc4c3C3=NCCN3C=N4)CC2)c(OC)c1OC`, the inhibition (stronger effect = higher value) was 7.4% (inactive) and the inhibition under setting [1] was determined as 3%.

On to `Cc1ccccc1C(=O)Nc1cnc(N2CCNCC2)c(C(=O)N(C)Cc2ccccc2)c1`, for which the inhibition (stronger effect = higher value) is 15.2% (inactive) and the inhibition under setting [1] stood at 10.2%.

Turning to `CCC(=O)N1CCC(Oc2ccc(C(=O)N3CCOCC3)cn2)CC1`, the inhibition entry is “inactive”.

For the molecule `Cc1nnc2n1CCN(C(=O)c1cc(Br)c[nH]1)C2`, the inhibition result was “inactive”.

As for `COc1cc(N2CCn3c(nc4cc(Cl)ccc43)C2)ccc1NC(=O)COc1ccccc1`, the inhibition result is “inactive”.

Take `COc1c(C)cnc(Cn2cnc([N+](=O)[O-])c2)c1C`: the inhibition runs as follows: (stronger effect = higher value) 83% (active); under setting [1], 25.8%.

On to `Cc1noc(-c2c(C)sc(C)c2S(=O)(=O)NCc2ccccc2)c1C`, for which, under “stronger effect = higher value”, the inhibition was 30.5% (inactive).

Regarding `Cc1ccc(C(=O)N2CCC(Oc3ncccc3C(=O)N3CCCCC3)C2)c(C)c1` (stereo unspecified), the result was inactive. The inhibition under setting [1] came to 0.6%.

As to `Cc1ccc2oc(-c3noc(C(=O)NCC4CCCO4)n3)c(C)c2c1` (stereo unspecified), the call was inactive. Moreover, the inhibition under setting [1] stood at 2%.

For `COc1ccc2oc(-c3noc(C(NC(=O)c4ccco4)C(C)C)n3)c(C)c2c1` (stereo unspecified), the inhibition runs as follows: (stronger effect = higher value) 9.9% (inactive); under setting [1], 18.3%.

Regarding `COc1ccc2oc(-c3noc(C(=O)NCCN4CCCCCC4)n3)c(C)c2c1`, the inhibition is, setting by setting: (stronger effect = higher value) 56.6% (active); under setting [1], 11.6%.

For the molecule `Cc1cccc(-c2nc(Cn3nnc(C(=O)Nc4ccc5c(c4)OCCO5)c3N)c(C)o2)c1`, the inhibition result was “inactive”.

On to `CSc1ccc(CCNC(=O)c2ccc3c(c2)nc2n3CCOC2)cc1`, for which the inhibition (stronger effect = higher value) is 12.8% (inactive).

For `CCOc1ccc(CCNC(=O)c2ccc3c(c2)nc2n3CCOC2)cc1OCC`, the inhibition is 79.8% (active) (stronger effect = higher value) and 27.2% under setting [1].

In the case of `CCOc1ccc(CCNC(=O)c2c(C)oc3c2C2=NCCN2C=N3)cc1OCC`, the inhibition (stronger effect = higher value) was 17.8% (inactive).

As to `Cc1ccc(-c2nc3ccccc3n2Cc2cccc(F)c2)o1`, the inhibition was 16.3% (inactive) (stronger effect = higher value) and 22.1% under setting [1].

Take `COc1ccc(C2(C(=O)N3CCC(Cc4nc(-c5ccc(F)cc5)no4)CC3)CC2)cc1`: the call was inactive. The inhibition under setting [1] was found to be 11.4%.

On to `C=CCn1c(SCC(=O)N2CCCCC2)nc2scc(-c3ccco3)c2c1=O`, for which the inhibition reads like this: (stronger effect = higher value) 5.6% (inactive); under setting [1], 6.8%.

Turning to `CCCCn1nnnc1CN1CCCC1Cn1cncn1` (stereo unspecified), the molecule was called inactive. The inhibition under setting [1] stood at 2%.

For the molecule `O=C(Nc1ccn(Cc2cccnc2)n1)c1ccc2n[nH]nc2c1`, the inhibition result is “inactive”.

For `O=C(Cc1csc2nc(-c3ccccc3)cn12)NCCc1cccs1`, the molecule was called inactive. Further, the inhibition under setting [1] was 0.1%.

`O=C(Cn1nccc1-c1ccncc1)Nc1ccc(Cl)cc1`: the inhibition entry is “inactive”.

For the molecule `O=C(Cc1csc2nc(-c3ccccc3)cn12)Nc1ccc(Cl)cc1`, the inhibition reads like this: (stronger effect = higher value) 67.7% (active); under setting [1], 47.6%.

As for `Cc1oc(-c2cccs2)nc1Cn1cccn1`, the inhibition entry was “inactive”.

Regarding `O=C(Cc1noc(-c2ccoc2)n1)NC1CCCCC1`, the inhibition is 3.1% (inactive) (stronger effect = higher value) and 4.9% under setting [1].

Consider `Cc1ccc(C)c(-c2cc3c4nn(CC(=O)N(C)c5ccc(F)cc5)c(=O)n4ccn3n2)c1`, for which the inhibition was 96.3% (active) (stronger effect = higher value) and 79.6% under setting [1].

Regarding `Cc1ccc(CNC(=O)c2ccc3nn(CC(=O)N(C)c4ccccc4)c(=O)n3c2)cc1`, the inhibition entry was “inactive”.

On to `O=C(Cn1nc2c3cc(-c4ccccc4)nn3ccn2c1=O)N1CCCc2ccccc21`, for which the inhibition result is “inactive”.

As to `O=S(=O)(Cc1ccc(C(F)(F)F)cc1)Cc1noc(C2CC2)n1`, the result was inactive. The inhibition under setting [1] is 12.6%.

Take `CCc1nccn1CC1CCCN1` (stereo unspecified): the result was inactive. Under setting [1], this molecule had an inhibition of 0.2%.

With `Cc1ccc(N2C(=O)N[C@@H]3C[C@]2(C)Oc2c(O)cc(C(C)(C)C)cc23)cc1C`, the inhibition entry is “inactive”.

As to `Cc1c(-c2nc(-c3ccccc3)no2)nnn1-c1cccc(Cl)c1`, the inhibition entry was “inactive”.

Turning to `CN(C)C(=O)Cc1nc(CN2CCc3c(ncn3C)C2)cs1`, the outcome was inactive. This molecule showed an inhibition under setting [1] of 1.4%.

`Cc1ccc(NC(=O)Cc2nc(-c3ccc4c(c3)CC(=O)N4C)cs2)cc1`: the inhibition was 10% (inactive) (stronger effect = higher value) and 9.8% under setting [1].

Regarding `Cc1ccc(C)c(NC(=O)Cc2nc(Cn3cnc([N+](=O)[O-])c3)cs2)c1`, the inhibition is 59.9% (active) (stronger effect = higher value) and 8.45% under setting [1].
